G9a block – qHTS Assay for Inhibitors of Histone Lysine Methyltransferase G9a | Histone-lysine N-methyltransferase EHMT2 (Homo sapiens), Q96KQ7 | G9a H3K9 monomethylation, AlphaScreen, 2 h | Potency, µM (highest dose often 102 µM), inactives show at the top dose activity, negative = inhibition, hits mostly inhibitors | hit rate 8.8% among 350,000 | AID 504332, 2011; also: % is scaled to controls: 0 for no effect and ±100 for the full control effect; nearly all actives have a fitted effect of over 75% in size
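G9a (20 nM) was preincubated 15 min with compound, then reacted 2 h at room temperature with 500 nM biotin-H3K9 peptide and 20 µM SAM. Monomethyl-H3K9 detected by AlphaScreen using anti-H3K9me1 antibody.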
ALOX12 inh – Primary qHTS assay for inhibitors of human arachidonate 12S-lipoxygenase (ALOX12): Round 2. Polyunsaturated fatty acid lipoxygenase ALOX12 (Homo sapiens), P18054. hit rate 1.1% among 580,000. Potency, µM (top dose mostly 108 µM), for inactives: top-dose activity change, negative = inhibition, hits mostly inhibitors. purified 12hLO, xylenol orange hydroperoxide absorbance. AID 1671190, 2021; also: % is scaled to controls: 0 for no effect and ±100 for the full control effect
Target sequence (P18054 whole entry, looked up): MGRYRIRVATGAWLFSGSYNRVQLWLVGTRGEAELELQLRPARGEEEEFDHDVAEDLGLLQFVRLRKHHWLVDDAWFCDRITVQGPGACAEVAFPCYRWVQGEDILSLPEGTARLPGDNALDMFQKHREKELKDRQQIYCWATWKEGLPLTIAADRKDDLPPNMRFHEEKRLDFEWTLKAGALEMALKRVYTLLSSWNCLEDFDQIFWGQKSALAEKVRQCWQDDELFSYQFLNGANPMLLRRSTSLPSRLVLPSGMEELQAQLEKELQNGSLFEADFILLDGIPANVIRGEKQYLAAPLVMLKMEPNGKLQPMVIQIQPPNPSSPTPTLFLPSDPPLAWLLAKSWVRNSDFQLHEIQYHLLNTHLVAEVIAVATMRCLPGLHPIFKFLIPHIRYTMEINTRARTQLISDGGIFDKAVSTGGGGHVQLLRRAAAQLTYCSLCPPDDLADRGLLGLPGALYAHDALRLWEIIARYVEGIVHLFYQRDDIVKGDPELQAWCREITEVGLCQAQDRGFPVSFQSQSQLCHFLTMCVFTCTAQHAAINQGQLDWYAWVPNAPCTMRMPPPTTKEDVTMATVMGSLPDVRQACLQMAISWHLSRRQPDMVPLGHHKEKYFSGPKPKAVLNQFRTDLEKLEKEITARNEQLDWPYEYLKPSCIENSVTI
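Hydroperoxide product was detected by ferrous iron/xylenol orange as the 573 to 405 nm absorbance ratio. Arachidonic acid at 40 uM (final) was turned over for 30 min at room temperature by 150 nM human 12hLO, pH 7.0 Hepes buffer, after 15 min compound preincubation.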
Sfp inh – qHTS Assay for Inhibitors of Bacillus subtilis Sfp phosphopantetheinyl transferase (PPTase); 4'-phosphopantetheinyl transferase ffp (Bacillus subtilis), Q9F4F7; Biochemical Sfp PPTase activity, qHTS; Potency, µM, for the others: largest response in the series, negative = inhibition, actives largely listed as inhibitors; hit rate 3.5% among 310,000;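 also: the enzyme is Sfp with the accession as filed and its product quenches rhodamine fluorescence; 0% = enzyme reaction without inhibitor and -100% = no enzyme wells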
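Buffer: 50 mM Hepes-Na pH 7.6, 10 mM MgCl2, 0.01% Nonidet P-40, 0.01% BSA. Enzyme 15 nM, pre-exposed to compound 15 min; substrates then added and fluorescence change tracked over 30 min.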
VDR inhibitor – Inhibitors of the vitamin D receptor (VDR): qHTS | Vitamin D3 receptor (Homo sapiens), P11473 | VDR-SRC2-3 peptide fluorescence polarization, 2 h | Potency, µM, inactives show max response, negative = inhibition, actives largely listed as inhibitors | hit rate 0.93% among 400,000 | AID 504847, 2011; also: % is scaled to controls: 0 for no effect and ±100 for the full control effect
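Two reagent solutions held at 4 deg C in the dark were dispensed, compounds pinned at 23 nl, and the mixture incubated 2 h at room temperature. Read-out: fluorescence polarization of VDR–SRC2-3 peptide binding.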
GRP78 ERSR act – qHTS for Inducers of the Endoplasmic Reticulum Stress Response (ERSR) in Human Glioma: qHTS | U87-MG GRP78 promoter luciferase reporter, 16 h | hit rate 0.02% among 420,000 | Potency, µM, for the others: top-dose activation, hits mostly activators | AID 602332, 2012; also: series mostly up to about 76 µM; % of control where 0% means no effect; nearly all actives have a fitted effect of over 35% in size
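Stably transfected U87-MG human glioma cells carrying a GRP78-based luminescent sensor were seeded at 1000 cells/well, pin-dosed with compounds and incubated 16 h. Luciferase reagent was then added, and end-point luminescence was read after 10 min at room temperature.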
Starred values were filed as active, the others as inactive; [ ] = remark or other dose. Many of the other results were omitted from the sample, so hits are more common in it than they were. Calls follow the shape of the dose curve; as a rule, active = well fitted curve in the direction sought with a large enough effect; inconclusive = small, poorly fitted or top-dose-only effect, or another doubt; inactive = no such curve, though single readings can be large; an effect the other way counts as inactive or inconclusive. Potency is read from the fitted curve at half-maximal effect.

Screening Cc1ccc(-c2cc3c(=O)n(CCNC(=O)Cc4ccc(Cl)cc4)ccn3n2)cc1C returned ALOX12 inh 40µM*.
For CC(=O)c1ccc(NC(=S)N2CCN(c3cccc(Cl)c3)CC2)cc1 the results were G9a block 10%, ALOX12 inh 3%, Sfp inh 17%, VDR inhibitor 0% and GRP78 ERSR act -2%.
Screening Cc1ccc(CN(C)C(=O)c2ccc3ncsc3c2)o1 returned ALOX12 inh -3%.
For Cc1c(Nc2nc(-c3ccc(Cl)cc3)cs2)c(=O)n(-c2ccccc2)n1C the results were G9a block -49%[59 µM], ALOX12 inh -17%, Sfp inh -5%, VDR inhibitor -5% and GRP78 ERSR act -1%.
For CCC(C)NC(=O)c1ccc2nc(Cc3ccccc3)oc2c1 (configuration not stated) the results were G9a block 2%[59 µM], ALOX12 inh 0%, VDR inhibitor 10% and GRP78 ERSR act -2%.
For CC(C)(C)c1ccc(OCC(=O)N(Cc2nc3ccccc3c(=O)[nH]2)CC2CCCO2)cc1 (configuration not stated) the results were ALOX12 inh 6%.
CC1CCN(CCOc2ccc(C(=O)c3ccccc3)cc2)CC1 was read as G9a block 7.1µM*, ALOX12 inh inconclusive, Sfp inh -21%, VDR inhibitor -9% and GRP78 ERSR act -4%.
For O=C(N/N=C(/c1ccccc1)c1ccncc1)C1CC1 the results were ALOX12 inh 42%.
`c1ccc(CNc2nc(N3CCN(Cc4ccccc4)CC3)nc3ccccc23)cc1` gave G9a block inconclusive, ALOX12 inh inconclusive, Sfp inh 56µM*, VDR inhibitor 2% and GRP78 ERSR act -7%.
`CC(=O)Nc1ccc(NC(=O)C/C(C)=N/NC(N)=S)cc1` gave G9a block 1.4µM*, ALOX12 inh -71%, Sfp inh 56µM*, VDR inhibitor 7% and GRP78 ERSR act -6%.
For C[C@H](NC(=O)OC(C)(C)C)c1nnc(SCc2c(F)cccc2Cl)o1 the results were G9a block 2%[59 µM], ALOX12 inh -18%, VDR inhibitor 89µM* and GRP78 ERSR act -4%.
`O=S(=O)(c1ccc(-c2csc(=Nc3ccc(OC(F)(F)Cl)cc3)n2CCCO)cc1)N1CCCC1` gave G9a block 1µM*, ALOX12 inh inconclusive, VDR inhibitor -3% and GRP78 ERSR act -5%.
CN(C)CCCN(C(=O)c1ccc(C(=O)c2ccccc2)cc1)c1nc2c(F)cccc2s1 was read as ALOX12 inh inconclusive, Sfp inh -18%, VDR inhibitor -9% and GRP78 ERSR act 7%.
`O=C1C2=C(Nc3ccccc3SC2c2ccccc2C(F)(F)F)c2ccccc21` (configuration not stated) gave G9a block 11µM*, ALOX12 inh -22%, VDR inhibitor -1% and GRP78 ERSR act -4%.
For CN1C(=O)C2(CCN(C(=O)NC3CCCCC3)CC2)c2ccccc21 the results were ALOX12 inh 6%.
For CCCN(CCC)C(=O)c1cc2sc3ccccc3c2s1 the results were ALOX12 inh 5µM*.
`Cc1cc(C(F)(F)F)n2nc(-c3cccs3)cc2n1` gave ALOX12 inh 2%, Sfp inh 5%, VDR inhibitor -7% and GRP78 ERSR act 3%.
O=C(C1=C(O)C(=O)N(CCN2CCOCC2)C1c1ccco1)c1cc2ccccc2o1 (configuration not stated) was read as G9a block 32µM*, ALOX12 inh -25%, Sfp inh 8%, VDR inhibitor 4% and GRP78 ERSR act -1%.
`C=CCNC(=O)CC1Nc2c3ccccc3nc(=S)n2C1=O` (configuration not stated) gave G9a block 35µM*, ALOX12 inh 18µM*, Sfp inh inconclusive, VDR inhibitor -7% and GRP78 ERSR act -2%.
`CC1CCN(CCCCOc2ccc(C(=O)c3ccccc3)cc2)CC1` gave G9a block 35µM*, ALOX12 inh -8%, Sfp inh -23%, VDR inhibitor -16% and GRP78 ERSR act -7%.
For C=C1CCN(c2ccc(C(=O)NCc3ccccc3)cc2[N+](=O)[O-])CC1 the results were G9a block 22µM*, ALOX12 inh 13%, Sfp inh 0%, VDR inhibitor 2% and GRP78 ERSR act -5%.
`O=C(/C(=C/O)N=Nc1ccccc1)c1ccc(Cl)cc1` gave G9a block -42%, ALOX12 inh inconclusive, Sfp inh -13%, VDR inhibitor -17% and GRP78 ERSR act -2%.
`Cc1csc2nc(CSc3ccccc3NC(=O)COc3ccccc3Cl)cc(=O)n12` gave ALOX12 inh 13%.
`COc1ccc(-c2noc([C@@H]3C[C@@H](O)CN3Cc3ccc(CO)o3)n2)cc1` gave ALOX12 inh 45µM*.
Screening COc1ccc(/C=N/Nc2nc(-c3ccc(C)cc3)c(NC(C)=O)s2)cc1 returned G9a block 10µM*, ALOX12 inh inconclusive, Sfp inh 8%, VDR inhibitor inconclusive and GRP78 ERSR act 4%.
Screening Cc1cccc(NC(=O)c2cccc(OCc3c(C)noc3C)c2)c1 returned ALOX12 inh 2%.
COc1nsnc1NS(=O)(=O)c1ccc(NC(=S)NC(=O)c2cccnc2)cc1 was read as ALOX12 inh -25%, Sfp inh inconclusive, VDR inhibitor 20% and GRP78 ERSR act -1%.
For C=C(C)C(=O)Oc1ccc(N=Nc2ccc(C)cc2)ccc1=O the results were ALOX12 inh 22µM*, VDR inhibitor inconclusive and GRP78 ERSR act inconclusive.
Screening COc1ccc(C(=O)Nc2ccc(/C(C)=N/NC(=O)c3ccncc3)cc2)cc1 returned G9a block 22µM*, ALOX12 inh 14% and Sfp inh 50µM*.
For CCN(Cc1ccccc1)S(=O)(=O)c1ccc(C(=O)N(CCCN(C)C)c2nc3cc(C)cc(C)c3s2)cc1 the results were G9a block 25µM*, ALOX12 inh inconclusive, VDR inhibitor 13% and GRP78 ERSR act -15%.
`CCc1ccc(CN(C)CC(O)COc2cccc3ccccc23)cc1` (configuration not stated) gave G9a block 22µM*, ALOX12 inh inconclusive, Sfp inh inconclusive, VDR inhibitor 7% and GRP78 ERSR act -6%.

Screening results from PubChem BioAssay.
